The values that follow come from PubChem BioAssay (NCATS).

Results filed as inconclusive are left out. The source made the active and inactive calls. Unless noted, calls come from the whole dose curve; as a rule, active = well fitted cell-killing curve with a large enough effect; inconclusive = small, poorly fitted or top-dose-only effect, or effect the other way; inactive = no such curve, though single readings can be large or run the other way.

The nature of test [1]: Quantitative High-Throughput drug screen in 47 multiple myeloma cell lines against the NCATS MIPE library collection: PE2_PLB cell viability assay (AID 1919869). Note: nearly all actives have a fitted effect of over 35% in size. Put shortly:
(§1)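 Viability after 48 h drug exposure was measured as ATP-dependent luminescence. Cells, 500 per well, sat at 37 °C under 5% CO2; DMSO wells set 100%, media-only wells 0%.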

The nature of test [2]: Quantitative High-Throughput drug screen in 47 multiple myeloma cell lines against the NCATS MIPE library collection: PCM6_Riken cell viability assay (AID 1919870). Note: nearly all actives have a fitted effect of over 30% in size. Put shortly:
as §1

Test [3] in a line: Quantitative High-Throughput drug screen in 47 multiple myeloma cell lines against the NCATS MIPE library collection: RPMI8226_ATCC cell viability assay (AID 1919871). Note: nearly all actives have a fitted effect of over 30% in size. Put shortly:
as §1

Test [4] can be described thus: Quantitative High-Throughput drug screen in 47 multiple myeloma cell lines against the NCATS MIPE library collection: OPM2_DSMZ cell viability assay (AID 1919872). Note: nearly all actives have a fitted effect of over 30% in size. Put shortly: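 Myeloma cell lines, 500 cells per well, exposed to MIPE 4.0 library compounds for 48 h at 37C, 5% CO2. Viability from ATP by CellTiter-Glo luminescence; normalised to DMSO (100%) and media-only (0%) wells.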

Test [5] can be described thus: Quantitative High-Throughput drug screen in 47 multiple myeloma cell lines against the NCATS MIPE library collection: KMS11_JCRBsus cell viability assay (AID 1919873). Note: nearly all actives have a fitted effect of over 50% in size. Put shortly:
as §1

Test [6] in a line: qHTS drug screen for cell cycle checkpoint inhibitors in PARPi-resistant BRCA-mutant ovarian cancer cell lines. (AID 1963452; calls by dose curve). The following applies: PEO1/OlaR viability, CellTiter-Glo luminescence, 96 h; for Z-AUC: stronger effect = lower value. Put shortly:
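PEO1, PEO4 and PEO1/OlaR ovarian cancer cells, 600 per well, exposed 96 h at 37C to a dilution series. Viability read by CellTiter-Glo luminescence, normalized to DMSO and empty wells; activity summarized as Z-AUC.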

The nature of test [7]: qHTS for identification of novel therapeutic agents for treatment of microphthalmiaassociated transcription factor (MiT) renal cell carcinoma (RCC) (AID 1963991; calls by dose curve;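 for z-score: curves scaled with 100% = DMSO viability and 0% = empty wells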). As to conditions: CellTiter-Glo, 48 h; for Potency: active = Z-AUC below -0.8 in all three lines; for z-score: stronger effect = lower value. Put shortly: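 UOK109/UOK124/UOK145 (TFE3 fusions, three partners); 500 cells/well; MIPE v4.0, 1912 cpds, 11 conc.; 48 h, 37 C; CellTiter-Glo, 15 min RT; lum. Norm.: DMSO 100%, empty 0%.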

Test [8] is described as follows: Quantitative High-Throughput drug screen in 47 multiple myeloma cell lines against the NCATS MIPE library collection: KMS28BM_JCRB cell viability assay (AID 1919874). Note: nearly all actives have a fitted effect of over 35% in size. Put shortly:
as §1

[9] abbreviates: measured here: PEO1 parental Z-AUC.
[10] abbreviates: TFE3-RCC UOK109 viability, measured here: UOK109 Z-AUC.
Setting [11] is: TFE3-RCC viability, measured here: UOK124 Z-AUC.
Where [12] appears, read: TFE3-RCC viability, measured here: UOK145 Z-AUC.
Potency is the fitted concentration of half-maximal effect.

In the case of `C=C1C(=CC=C2CCC[C@]3(C)[C@@H]([C@H](C)C=C[C@H](C)C(C)C)CC[C@@H]23)C[C@@H](O)C[C@@H]1O`, the Potency is 16600 nM (active) in test [1]; 1320 nM (active) in test [2]; 14800 nM (active) in test [3]; 10500 nM (active) in test [4]; 526 nM (active) in test [5]; 418 nM (active) in test [7] (TFE3-RCC UOK109 viability). Moreover, the Z-AUC in test [6] is 0.703 (inactive); in test [6] (setting [9]), 0.5; in test [6] (measured here: PEO4 Z-AUC), 0.821. Besides, the z-score was -1.36 in test [7] (setting [10]), -0.997 in test [7] (setting [11]) and -1.08 in test [7] (setting [12]).
As to `Cc1cc(N2CCOCC2)cc2[nH]c(-c3c(NC[C@@H](O)c4cccc(Cl)c4)cc[nH]c3=O)nc12`, the Potency in test [1] was 148 nM (active); in test [2], 332 nM (active); in test [3], 469 nM (active); in test [4], 3720 nM (active); in test [5], 26.4 nM (active). Further, the Z-AUC in test [6] was -0.44 (inactive); in test [6] (setting [9]), -0.435; in test [6] (measured here: PEO4 Z-AUC), -0.57.
As for `COc1cc(=C2C=c3ccccc3=N2)[nH]c1=Cc1[nH]c(C)cc1C`, the Potency in test [1] was 1480 nM (active); in test [2], 5900 nM (active); in test [3], 1660 nM (active); in test [4] it was 4180 nM (active); in test [5], 1050 nM (active); in test [8], 935 nM (active). Besides, the Potency in test [7] (TFE3-RCC UOK109 viability) is 8330 nM (active). For the same molecule, the figures for the z-score in test [7] (setting [10]), in test [7] (setting [11]) and in test [7] (setting [12]) were -1.08, -0.978 and -0.974, respectively.
On to `O=C(Nc1cc(C(F)(F)F)cc(C(F)(F)F)c1)c1cc(Cl)ccc1O`, for which the Potency in test [1] is 590 nM (active); in test [2], 1320 nM (active); in test [3] it was 662 nM (active); in test [4], 1320 nM (active); in test [5], 332 nM (active); in test [7] (TFE3-RCC UOK109 viability) it was 1180 nM (active). Also, the values for the z-score in test [7] (setting [10]), in test [7] (setting [11]) and in test [7] (setting [12]) were -1.74, -1.08 and -1.95, respectively.
For `OCc1ccc(-c2ccc(-c3ccc(CO)s3)o2)s1`, the Potency in test [1] is 3720 nM (active); in test [2] it was 7430 nM (active); in test [3], 23500 nM (active); in test [4], 23500 nM (active); in test [5], 11800 nM (active). The Z-AUC is 1.64 (inactive) in test [6], 1.79 in test [6] (setting [9]) and 1.79 in test [6] (measured here: PEO4 Z-AUC).
Regarding `C=CCn1c(=O)c2cnc(Nc3ccc(N4CCN(C)CC4)cc3)nc2n1-c1cccc(C(C)(C)O)n1`, the Potency in test [1] was 235 nM (active); in test [2] it was 469 nM (active); in test [3], 2350 nM (active); in test [4], 1180 nM (active); in test [5], 264 nM (active); in test [8], 418 nM (active). Moreover, the Potency in test [6] is 138 nM (active); in test [7] (TFE3-RCC UOK109 viability), 235 nM (active). Moreover, the Z-AUC in test [6] (setting [9]) was -1.63; in test [6] (measured here: PEO4 Z-AUC), -1.42. Besides, the z-score is -1.89 in test [7] (setting [10]), -1.72 in test [7] (setting [11]) and -2.1 in test [7] (setting [12]).
For the molecule `CN(C)c1nc(Cc2ccc(NC(=O)c3ccc4ccccc4c3)cc2)nc(Cl)c1CC(=O)O`, the Potency entry in test [1], in test [2], in test [3], in test [4] and in test [8] was “inactive” each time. The figures for the z-score in test [7] (setting [10]), in test [7] (setting [11]) and in test [7] (setting [12]) were 0.743, 0.693 and 0.756, respectively.
As to `Nc1nc(Nc2ccc(S(N)(=O)=O)cc2)nn1C(=O)c1c(F)cccc1F`, the Potency is 3320 nM (active) in test [1]; 1870 nM (active) in test [2]; 18700 nM (active) in test [3]; 14800 nM (active) in test [4]; 7430 nM (active) in test [5]. Besides, the figures for the Z-AUC in test [6], in test [6] (setting [9]) and in test [6] (measured here: PEO4 Z-AUC) were 0.423 (inactive), -0.334 and -0.463, respectively.
